Compound activity deposited in PubChem BioAssay by Broad Institute.
In the library only some 4% were active in any assay of this set; here they are far more common.
Wnt bcat act = Wnt/beta-catenin pathway activators, primary screen, cell-based, plate reader, single point | AID 743398, 2014 | activation, % at 9.35 µM | hit rate 1.2% among 300,000 | Wnt/beta-catenin reporter cell assay, activator; in the data active = activation above about 30%, passing the limit was not always enough;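 note: 0% = neutral control wells and 100% = positive control wells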
esBAF inh = Bmi1 luciferase reporter increase in mESCs, primary screen, esBAF inhibitor project, mouse ES cells, Bmi1 luciferase knock-in, single point; 24 h; 100% = twice the neutral-well signal; reporter increase, % at 12.5 µM; hit rate 2% among 350,000; in the data active = activation above about 40%;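 note: 0% = median of the plate's neutral control wells and 100% = double that signal; a rise in the Bmi1 reporter signal indicates esBAF inhibition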
MITF act = activators of MITF-driven TRPM1 promoter reporter, primary screen, cell-based, SK-MEL-5, luciferase, single point; SK-MEL-5 TRPM1-promoter luciferase, 24 h; % of positive control, neutral wells = 0; activation, % at 12.5 µM; hit rate 0.75% among 300,000;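 active = mean activation of at least 80% with every replicate also reaching 80%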;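 note: 0% = neutral control wells and 100% = parthenolide positive control wells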
TRPM1 prom inh = inhibitors of MITF-dependent TRPM1 promoter reporter, primary screen, cell-based, SK-MEL-5, single point, luciferase. SK-MEL-5 TRPM1 promoter luciferase, 24 h. inhibition, % at 12.5 µM. hit rate 0.83% among 330,000;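 active = mean inhibition across replicates of 60% or more, whatever share of single replicates reaches that level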
EWS-Fli inh = EWS/Fli-driven NR0B1 reporter inhibitors, primary screen, A673 cells, NR0B1 luciferase, luminescence, MLPCN library; viability-normalised; inhibition, % at 12.6 µM; hit rate 0.67% among 350,000;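 active = mean inhibition of at least 50% after viability correction, with every replicate also passing that limit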;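 note: firefly luciferase signal divided by Alamar Blue viability fluorescence both relative to DMSO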
PAX8 inh HTS = inhibitors of PAX8-driven TPO luciferase reporter, primary screen, RMG-I cells, single concentration; inhibition, % at 12.6 µM; hit rate 1.2% among 360,000; AID 652154, 2013; SteadyGlo, 24 h;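 active = mean replicate inhibition at least 60% with every replicate also reaching 60%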;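 note: luciferase light reporting Pax8 driven TPO promoter activity; plate controls were median of neutral control wells for no effect and mitoxantrone controls for full effect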
The depositor's hits bear a star; ? = inconclusive; . = no result given.

SMILES	Wnt bcat act	esBAF inh	MITF act	TRPM1 prom inh	EWS-Fli inh	PAX8 inh HTS
Nc1[nH]n(-c2ccccc2)c(=O)c1N=Nc1ccc2c(c1)OCO2	58*	33	77	-80	-81	-119
CC(C)Sc1ncnc2c1oc1ccccc12	.	33	48	-45	.	.
Cn1c(NCc2ccccc2)nc2c1c(=O)n(Cc1ccc(Br)cc1)c(=O)n2C	.	8	-8	9	.	.
COc1ccccc1NC(=O)Nc1nnc(C(C)C)s1	.	.	?	-84	-57	-189
COc1ccc(NC(=O)Nc2ccc3c(c2)C(=O)N([C@H](C)CO)C[C@@H](C)[C@@H](CN(C)Cc2ccc(C(=O)O)cc2)OCCCC[C@@H](C)O3)cc1	.	0	.	.	-8	-2
Cc1ccc(S(=O)(=O)N[C@@H]2CC[C@H](CC(=O)N3CCc4ccccc4C3)O[C@H]2CO)cc1	.	3	.	.	3	9
CCCNC(=O)N[C@@H]1CC[C@@H](CC(=O)NC2CCC2)O[C@H]1CO	.	3	.	.	10	8
N#C[C@H]1[C@H](c2ccccc2-c2ccccc2F)[C@@H](CO)N1C(=O)C1CC1	.	.	.	.	16	6
COc1ccc(NC(=O)Nc2ccc3c(c2)CC(=O)N([C@@H](C)CO)C[C@H](C)[C@H](CN(C)Cc2ccc(-c4ccccc4)cc2)O3)cc1	.	-1	.	.	9	22
O=C(NCCSc1ccccc1)c1cncc(Br)c1	.	76*	36	-33	.	.
C=C(CCC(=O)c1ccccc1)C(=O)c1ccccc1	60*	.	-5	2	13	16
Cc1ccsc1/C=C1\CCC(C2CCCC2)C1=O (stereo unspecified)	47*	34	76	-79	-89	-209
COc1ccc(Oc2nccc(-c3ccc(F)cc3)c2C#N)cc1	.	36	34	-34	.	.
O=C(O)c1cc(-c2ccc(/C=C3/SC(=S)N(Cc4ccccc4)C3=O)o2)ccc1Cl	-1	54*	2	-2	-11	-23
Clc1ccc(C2=NOC(c3nnc(-c4ccccc4)o3)C2)cc1 (stereo unspecified)	-1	1	3	0	-5	-4
CC(C)C#Cc1cnc2c(c1)C(=O)N([C@H](C)CO)C[C@H](C)[C@H](CN(C)C(=O)C1CCC1)O2	.	-5	.	.	3	.
C[C@@H]1CN([C@@H](C)CO)C(=O)c2cccc(NS(=O)(=O)c3ccc(Cl)cc3)c2O[C@@H]1CN(C)S(=O)(=O)c1cn(C)cn1	.	-1	.	.	-2	.
C[C@@H]1CN([C@H](C)CO)C(=O)c2cc(NC(=O)Cc3cn(C)c4ccccc34)ccc2O[C@H]1CN(C)C(=O)NC1CCCCC1	.	1	.	.	6	21
C[C@H]1CN([C@@H](C)CO)C(=O)c2cc(C#CC3(O)CCCC3)cnc2O[C@@H]1CN(C)Cc1ccncc1	.	-3	.	.	-8	-2
COc1ccc(NC(=O)Nc2ccc3c(c2)[C@@H]2C[C@@H](CC(=O)NCC4CC4)O[C@H](CO)[C@@H]2O3)cc1	.	6	.	.	-7	-17
CN1CCN(C(=O)C[C@@H]2CC[C@@H]3[C@H](COc4ccc(NC(=O)C5CCCC5)cc4C(=O)N3C)O2)CC1	.	.	.	.	9	-10
COc1ccc(C(=O)CNc2ccccc2C#N)cc1	5	50*	60	-60	-34	-73
CC(=O)c1ccc(-c2cnc3c(NC=O)cc(-c4ccccc4Oc4ccccc4)cn23)cc1	-15	-15	.	.	33	84*
Cc1nn2cc(-c3ncc(C(F)(F)F)cc3Cl)cnc2c1Br	9	.	22	-19	20	-123
CCOC(=O)N1N=C(CC)CC1(O)C(F)(F)F (stereo unspecified)	34*	.	-4	4	.	-9
SMILES	Wnt bcat act	esBAF inh	MITF act	TRPM1 prom inh	EWS-Fli inh	PAX8 inh HTS
C=CCNc1nc(C(=O)OCC(=O)c2ccc(F)cc2)cs1	0	30	21	-24	-1	.
COc1cc(-c2nnn(Cc3ccccc3C)n2)cc(OC)c1OC	0	4	-8	7	14	27
C[C@@H]1CCCCO[C@H](CN(C)C(=O)C2CCCCC2)[C@@H](C)CN([C@@H](C)CO)C(=O)c2cc(NC(=O)Nc3ccc(F)cc3)ccc2O1	.	-88	.	.	14	104*
Cc1ccc(S(=O)(=O)N(C)C[C@H]2Oc3ccc(NC(=O)Cc4ccccc4)cc3C(=O)N([C@H](C)CO)C[C@@H]2C)cc1	.	8	.	.	1	84*
C[C@H](CO)N1C[C@H](C)[C@@H](CN(C)Cc2ccc3c(c2)OCO3)Oc2ccc(NS(C)(=O)=O)cc2CC1=O	.	2	.	.	8	0
CCc1c(C)nc2cc(-c3cccc(Br)c3)[nH]n2c1=O	36*	56*	.	-42	-108	-119
COc1ccc2c3c(n(C)c2c1)[C@@H](CO)N(C(=O)C1CCCC1)CC31CN(C(=O)Nc2cccc(F)c2)C1	.	.	.	.	12	-9
Cc1cccc(-c2cc3nc(C)cc(NCCCn4ccnc4)n3n2)c1	0	26	39	-34	.	-17
Cc1ccccc1OCC(O)Cn1nnc2ccccc21 (stereo unspecified)	.	65*	79	-76	.	.
Cc1cc(C(=O)Nc2ccc3ccccc3c2)oc1C	-1	33	67	-66	-139	-141
Cc1nc(N2CCN(C(=O)c3ccco3)CC2)nc2c1C(=O)CCC2	19	41*	41	-42	.	-81
CNC[C@H]1Oc2ccc(NC(=O)NC(C)C)cc2CC(=O)N([C@@H](C)CO)C[C@@H]1C	.	1	.	.	-5	91*
CC(C)NC1=C(Cl)C(=O)c2ccccc2C1=O	.	9	-78	80*	.	.
COc1ccc(NC(=O)Nc2ccc3c(c2)CC(=O)N([C@@H](C)CO)C[C@@H](C)[C@H](CN(C)Cc2ccc(-c4ccccc4)cc2)O3)cc1	.	2	.	.	24	75*
C[C@@H]1CCCCO[C@H](CN(C)C(=O)c2ccccc2)[C@@H](C)CN([C@H](C)CO)C(=O)c2cc(NC(=O)Nc3ccc(C(F)(F)F)cc3)ccc2O1	.	-6	.	.	-10	7
COc1ccc2c3c([nH]c2c1)[C@@H](CO)N(C(=O)c1ccccn1)CC31CN(C(=O)C2CC2)C1	.	.	.	.	-9	2
Cc1cccc(NC(=O)/C=C/c2ccc(Cl)cc2)n1	.	.	90*	-85	.	-183
CCc1ccc(C(=O)CSc2nnc(C3CC3)n2C2CC2)cc1	-5	41*	39	-34	-53	-75
CCCCCCCSc1ncnc2[nH]ncc12	3	70*	24	-31	-25	-33
O=c1c2sccc2nc(SCc2cc(=O)n3cc(Cl)ccc3n2)n1Cc1ccccn1	7	.	34	-31	-72	-21
CCCC#Cc1ccc([C@H]2[C@@H](CO)N3CCCCN(Cc4cccnc4)C[C@@H]23)cc1	.	-2	.	.	0	6
C[C@H](CO)N1C[C@H](C)[C@H](CN(C)C(=O)Nc2ccccc2F)Oc2cc(-c3ccc(C(=O)N(C)C)cc3)ccc2S1(=O)=O	.	2	.	.	5	5
CC(C)[C@@H](CO)NC(=O)[C@H]1[C@@H](c2ccccc2)N(c2ccccc2)O[C@@H]1C	.	.	.	.	10	-11
CC(C)N(C(=O)CSc1ncnc2sc(-c3ccccc3)cc12)C(C)C	.	59*	35	-34	.	.
C=CCNC(=O)c1ccc(-c2cccc([N+](=O)[O-])c2)o1	9	46*	52	-48	-46	-91
